Hits are enriched below; roughly 5% of the tested compounds scored in any of these assays.
ALR inh – human ALR oxidase inhibition via reduced H2O2; purified ALR, DTT oxidation, H2O2 HRP-luminol luminescence; inhibition, % (concentration not given with the values); hit rate 3.8% among 290,000; AID 485317;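 active = mean replicate inhibition above about 79%, with every replicate also reaching it, limit read from the data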
Target sequence (P55789 whole entry, looked up): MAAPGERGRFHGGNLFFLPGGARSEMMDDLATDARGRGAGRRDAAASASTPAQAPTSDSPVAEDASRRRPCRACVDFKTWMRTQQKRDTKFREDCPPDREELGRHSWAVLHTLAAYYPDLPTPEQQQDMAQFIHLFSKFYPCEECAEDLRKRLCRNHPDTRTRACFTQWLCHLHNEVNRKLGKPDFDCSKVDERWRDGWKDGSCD
PREPL inhibitor – inhibits the human prolyl oligopeptidase-like enzyme; Q4J6C6; recombinant PREPL, fluorescence polarization activity-based probe; inhibition, % at 5.96 µM; hit rate 0.68% among 320,000; in the data active = inhibition above about 43%;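 note: 0% = enzyme with DMSO and 100% = wells lacking enzyme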
CHT allo act – human CHT allosteric activation. hit rate 0.49% among 310,000. CHT-expressing cells, membrane potential dye, choline EC20; active compounds read high; LV-AA mutant CHT in HEK293 cells. Q9GZV3. AID 488977. B-score at 10 µM;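 active = initial fluorescence not abnormally high and integrated response B-score, plate-corrected, over 3 SD above library mean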
AI-2 QS mod – modulators of Vibrio harveyi AI-2 quorum sensing system; Vibrio harveyi JMH597 AI-2 luminescence/OD600 ratio, 9 h; active compounds read low; strain lacks LuxN and CqsS sensors; 0 = neutral-control median; activity change, % at 7.5 µM; hit rate 0.4% among 300,000; in the data active = activity change below about -75%, passing the limit was not always enough;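 note: luminescence divided by OD600 gain over 9 h not by final OD600 alone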
CHT inh – inhibitors of human choline transporter CHT; Q9GZV3; B-score at 10 µM; CHT-expressing cells, membrane potential dye, choline response; active compounds read low; AID 488975; hit rate 0.86% among 310,000;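 active = B-score over 3 SD under the library average, and starting fluorescence ratio not unusually high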;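 note: choline stimulus applied at its EC90 after an EC20 pre-addition; B-score computed on integrated fluorescence ratio after choline addition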
CHT activ conf – confirmation of human choline transporter (CHT) activators | shares compounds with CHT allo act | CHT-expressing cells, membrane potential dye fluorescence (FDSS); % of choline EC20–EC90 response window; HEK293 expressing CHT LV-AA mutant; choline added at its EC20 | activation, % at 10 µM | hit rate 91% among 2,500 | AID 504833;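 active = primary screen active, with duplicate mean activation above negative control mean plus 3 SD, cut at about 11% in these data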
HEK293 MP dye – counter-screen for CHT activators: effect in parental HEK293 cells | shares compounds with CHT allo act | membrane potential dye fluorescence (FDSS); measured after EC20 choline addition | ratio readout change at 10 µM, hits read low | hit rate 62% among 2,500;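 active = duplicate-averaged ratio beyond 3 SD from buffer wells, up or down, though filed actives are nearly all decreases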
Numbers without * were called inactive; i = inactive; ? = inconclusive; · = no result shown.

SMILES	ALR inh	PREPL inhibitor	CHT allo act	AI-2 QS mod	CHT inh	CHT activ conf	HEK293 MP dye
Cc1nc2sc3c(c2c(=N)n1N)CC(C)(C)OC3	-9	4	8.4*	18	i	63*	-47*
COc1ccc(C(=O)Nc2ccc(-c3n[nH]c(=S)o3)cc2)cc1OC	29	-3	i	6	i	·	·
CCOc1ccccc1CNc1ccc(N2CCOCC2)c(C(=O)O)c1	3	20	i	15	i	·	·
COc1ccc(N2CCN(C(c3cc(OC)ccc3OC)c3nnnn3Cc3ccco3)CC2)cc1 (stereo unspecified)	0	4	7.4*	-13	i	21*	i
COc1ccc([C@H]2/C=C\CN(C(=O)CC(C)(C)C)[C@@H](C)C(=O)N2Cc2ccc(F)cc2)cc1	0	42	9*	14	i	25*	i
COc1ccc(-c2nc(-c3ccncc3)no2)c(OC)c1	8	-6	i	·	i	·	·
Cc1cc(-c2ccccc2)cc(-c2ccccc2)[n+]1C	-4	5	6.8*	2	i	79*	-23*
COc1ccc(S(=O)(=O)N2c3ccc(F)cc3CCC2C)cc1 (stereo unspecified)	31	15	i	7	i	44*	i
CSc1ccc(-c2sc(Nc3ccccc3)n[n+]2-c2ccccc2)cc1	0	33	8.2*	20	i	15*	i
c1nc2ccc(Cc3ccc4nc[nH]c4c3)cc2[nH]1	-3	-5	i	1	i	·	·
Cc1cc(NCCNC2=CC(=O)CCC2)nc2ccccc12	-3	5	i	21	i	48*	-47*
CCc1cc(=O)[nH]c(SCC(=O)N2CCC(Cc3ccccc3)CC2)n1	-3	8	i	2	i	·	·
CCN(CC)c1ccc(NC(=O)CN2CCN(CC(=O)Nc3ccc(OC)cc3)CC2)cc1	?	8	i	38	i	·	·
COc1cc([N+](=O)[O-])ccc1NC(=O)C[n+]1cccc(C)c1	·	17	i	9	i	·	·
CC(C)(C)OC(=O)N1Cc2ccccc2C[C@H]1C(=O)NC1CCCC1	-19	·	i	21	i	2	i
CCCn1c(SCc2ccc(C(=O)OC)o2)nc2ccccc2c1=O	·	1	6.7*	2	i	48*	i
CN(C)CCn1c2c(c(SCC(=O)Nc3cccc4ccccc34)nc1=O)CCCC2	20	1	i	-1	i	·	·
CC(Oc1ccccc1)C(=O)N=C1SC2CS(=O)(=O)CC2N1c1ccc(F)cc1 (stereo unspecified)	-5	-2	i	10	i	·	·
CCN(CC)C(=O)C(=O)c1cn(CCOc2ccccc2)c2ccccc12	2	17	i	1	i	7	i
CCOC(=O)c1c[nH]c2c(C)cc(C)cc2c1=O	-2	7	8.1*	36	i	63*	-37*
CC1CCCc2sc3ncn(N)c(=N)c3c21 (stereo unspecified)	-1	12	7.1*	23	i	52*	-50*
Cc1nnc2n(-c3ccccc3)c(=O)c3c4c(sc3n12)CCCC4	4	2	6.5*	50	i	26*	-40*
CCC(CC)NC(=O)c1cccc(Oc2ccccc2)c1	-18	0	i	-4	i	·	·
CC(Oc1ccccc1)C(=O)N(CCC1=CCCCC1)c1c(N)n(Cc2ccccc2)c(=O)[nH]c1=O (stereo unspecified)	-2	9	i	23	i	11*	i
O=C(COc1cc(F)ccc1[N+](=O)[O-])Nc1ccc(N2CCCCC2)cc1	17	16	i	31	i	·	·
Cc1ccc(S(=O)(=O)N2CCN(C(=O)CN3CCOCC3)C2c2ccccc2)cc1 (stereo unspecified)	-8	4	8*	-3	i	-4	i
Cc1ccccc1NC(=O)c1cc2ccccn2n1	·	3	i	6	i	·	·
CCC(CC)c1nnc(NC(=O)c2nc3nc(C)cc(C)n3n2)s1	5	-6	7.3*	22	i	30*	-31*
CN1CCN(Cc2cc(=O)oc3cc4c(cc23)CCC4)CC1	-6	13	i	8	i	22*	-49*

Screens: PubChem BioAssay, several laboratories
